Potency data for 40 compounds are collected here from PubChem BioAssay (Tox21).

Molecules are shown by their SMILES. Records with an inconclusive call do not appear. A call without a number means that no potency is given here. Activity calls are given as the source filed them. Calls follow the shape of the full dose curve.

5-hydroxytryptamine receptor 2A (Homo sapiens), sequence (P28223 whole entry, looked up): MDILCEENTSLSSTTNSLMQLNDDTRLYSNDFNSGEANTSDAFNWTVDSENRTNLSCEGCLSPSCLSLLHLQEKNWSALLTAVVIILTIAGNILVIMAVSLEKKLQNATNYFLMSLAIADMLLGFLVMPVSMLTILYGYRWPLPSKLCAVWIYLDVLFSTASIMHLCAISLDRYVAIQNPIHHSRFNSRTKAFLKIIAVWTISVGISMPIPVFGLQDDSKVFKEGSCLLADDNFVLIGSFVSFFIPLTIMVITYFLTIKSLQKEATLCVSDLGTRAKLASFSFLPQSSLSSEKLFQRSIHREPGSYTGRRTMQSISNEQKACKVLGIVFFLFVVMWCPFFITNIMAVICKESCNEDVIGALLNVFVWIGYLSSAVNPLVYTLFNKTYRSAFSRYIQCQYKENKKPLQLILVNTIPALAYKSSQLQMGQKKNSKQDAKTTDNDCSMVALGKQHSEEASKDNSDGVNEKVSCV

This assay has as its target 5-hydroxytryptamine receptor 2A (Homo sapiens) (UniProt P28223). The assay can be described thus: 5-hydroxytryptamine receptor 2A (HTR2A) small molecule antagonists, cell-based qHTS assay (AID 1963586). Also: nearly all actives have a fitted effect of over 45% in size. Particulars: HTR2A-CHO cells, DOI-induced calcium flux, fluorescence; series mostly up to 61.5 µM. The text has this: National Center for Advancing Translational Sciences [NCATS]
Division of Preclinical Innovation [DPI]
U.S. Environmental Protection Agency [EPA]
National Institutes of Environmental Health Sciences [NIEHS]
National Toxicology Program [NTP]
U.S. Food and Drug Administration [FDA]
The HTR2A receptor is a subtype of the 5-HT2 receptor that belongs to the serotonin receptor family and is a G protein-coupled receptor (GPCR). The HTR2A-CHO cell line stably expressing human 5-hydroxytryptamine receptor 2A (HTR2A) can be used for screening antagonists of interactions between 5-HT2 and its ligands. The HTR2A-CHO calcium flux assay is a homogeneous fluorescence-based assay for detecting the intracellular calcium level using FDSS kinetic plate reader system.
Tox21 Assay Protocol Summary:
HTR2A-CHO cells were dispensed at 2000 cells/3uL/well in 1536-well black-clear bottom plates using a Multidrop Dispenser. After the assay plates were incubated at a 37 C/5% CO2 incubator for 18 h, 3 uL of Dye Loading Buffer was transferred to the assay plate by a Flying Reagent Dispenser. The assay plates were incubated at 37 C for 1h. For antagonist mode, 23 nL of compounds dissolved in DMSO, positive controls or DMSO only was transferred to the assay plate by a pin tool. After 5 min incubation at room temperature, 1.5 uL of 4-Iodo-2,5-dimethoxy-alpha-methylbenzeneethanamine hydrochloride (DOI) at 4nM was added to each well. The fluorescence intensity in the plates was measured using FDSS 7000EX kinetic plate reader for 3 min at 1 sec intervals.
On the technique in general: In qHTS, concentration-response curves come from the screen itself.
Take `Clc1ccc(Cl)c(Cl)c1Cl`: the Potency entry was “inactive”. In the case of `O=C(c1ccccc1)c1ccc(O)c(O)c1O` it was “inactive”; in that of `O=[N+]([O-])c1cccc(Cl)c1`, “inactive”. Then `CC[N+](CC)(CC(=O)Nc1c(C)cccc1C)Cc1ccccc1`, with “inactive”. In the case of `O=C1CCCCCCCCCCC1` it was “inactive”; in that of `O=c1n(CC2CO2)c(=O)n(CC2CO2)c(=O)n1CC1CO1` (stereo not given), “inactive”. As for `CCCCCCCCCC(=O)OC`, the Potency result is “inactive”. For the compound `CC(C)CC(=O)CC(C)C`, the Potency entry was “inactive”. Then `C#CC1(O)CC[C@H]2[C@@H]3CCC4=CCCC[C@@H]4[C@H]3CC[C@@]21C` (stereo not given in full), with “inactive”; and `Cc1cccc(O)c1`, with “inactive”.

For `CC1=C(/C=C/C(C)=C/C=C/C(C)=C/C(=O)Nc2ccc(O)cc2)C(C)(C)CCC1`, the Potency result was “inactive”. In the case of `C[C@]12CC[C@@H]3c4ccc(O)cc4C[C@@H](CCCCCCCCCS(=O)CCCC(F)(F)C(F)(F)F)[C@H]3[C@@H]1CC[C@@H]2O` (stereo not given in full) it was “inactive”.

As for `Cc1ccc(S(=O)(=O)O)cc1`, the Potency entry is “inactive”. Regarding `Cc1ccc(C)c(S(=O)(=O)O)c1`, the Potency entry is “inactive”.

`CCOCC(=O)O`: the Potency result was “inactive”.

Take `O=C(O)CS`: the Potency entry is “inactive”. In the case of `NCCOCCO` it was “inactive”. On to `CC(O)CC(C)(C)O` (stereo not given), for which the Potency entry is “inactive”. `CC(C)(CO)CO`: the Potency entry is “inactive”. In the case of `O=C1O[C@H](CO)[C@@H](O)[C@H](O)[C@H]1O` it was “inactive”; in that of `COC(=O)c1ccc(C=O)cc1`, “inactive”.

With `C=Cc1ccc(C)cc1`, the Potency entry is “inactive”. Then `CCC[C@H](N[C@@H](C)C(=O)N1[C@H](C(=O)O)C[C@@H]2CCCC[C@@H]21)C(=O)OCC`, with “inactive”. Then `CN(C)CCCN`, with “inactive”; and `O=c1c(O)c(-c2ccc(O)cc2)oc2cc(O)cc(O)c12`, with “inactive”. Then `CCOCCOCCO`, with “inactive”. `CCCCCCCCO`: the Potency entry is “inactive”. In the case of `Cc1cccc([N+](=O)[O-])c1C` it was “inactive”; in that of `CCCCCCCCCCCCCC(=O)OC(C)C`, “inactive”. Then `Cc1ccccc1C=O`, with “inactive”; and `C=CCOC(=O)c1ccccc1C(=O)OCC=C`, with “inactive”. In the case of `CC(=O)c1ccccn1` it was “inactive”; in that of `CN(C)c1ccc(C(=C2C=CC(=[N+](C)C)C=C2)c2ccccc2)cc1`, “inactive”.

In the case of `C=C(C)C(=O)O[C@H]1C[C@@H]2CC[C@@]1(C)C2(C)C`, the Potency entry is “inactive”.

For `C=C[C@@]1(C)CC(=O)[C@]2(O)[C@@]3(C)[C@@H](O)CCC(C)(C)[C@@H]3[C@H](O)[C@H](OC(C)=O)[C@@]2(C)O1`, the Potency entry is “inactive”. Then `O=c1[nH]nnc2ccccc12`, with “inactive”; and `Brc1nc2ccccc2s1`, with “inactive”. In the case of `ClC1=C(Cl)C(Cl)(Cl)C(Cl)=C1Cl` it was “inactive”; in that of `NC(=O)OCC(COC(N)=O)c1ccccc1`, “inactive”. Then `O=c1[nH]c(=O)n([C@H]2C[C@H](O)[C@@H](CO)O2)cc1Br`, with “inactive”.
